USP8 inh: inhibitors of human USP8 deubiquitinase. Ubiquitin carboxyl-terminal hydrolase 8 (Homo sapiens), P40818. purified USP8, Ub-rhodamine cleavage fluorescence, 30 min. inhibition, % at 20 µM. 47,000 tested, 4.2% active
USP28 block: inhibitors of human USP28 deubiquitinase; Ubiquitin carboxyl-terminal hydrolase 28 (Homo sapiens), Q96RU2; purified USP28, Ub-rhodamine cleavage fluorescence, 30 min; inhibition, % at 25 µM; 47,000 tested, 3% active; AID 1645857, 2021
USP30 block: inhibitors of human USP30 deubiquitinase. 47,000 tested, 5.3% active. Ubiquitin carboxyl-terminal hydrolase 30 (Homo sapiens), Q70CQ3. inhibition, % at 25 µM. purified USP30, Ub-rhodamine cleavage fluorescence
USP17 block: inhibitors of human USP17 deubiquitinase; purified USP17, Ub-rhodamine cleavage fluorescence, 3 h; inhibition, % at 50 µM; 47,000 tested, 6.5% active; Ubiquitin carboxyl-terminal hydrolase 17-like protein 5 (Homo sapiens), A8MUK1
Target sequence (A8MUK1 whole entry, looked up): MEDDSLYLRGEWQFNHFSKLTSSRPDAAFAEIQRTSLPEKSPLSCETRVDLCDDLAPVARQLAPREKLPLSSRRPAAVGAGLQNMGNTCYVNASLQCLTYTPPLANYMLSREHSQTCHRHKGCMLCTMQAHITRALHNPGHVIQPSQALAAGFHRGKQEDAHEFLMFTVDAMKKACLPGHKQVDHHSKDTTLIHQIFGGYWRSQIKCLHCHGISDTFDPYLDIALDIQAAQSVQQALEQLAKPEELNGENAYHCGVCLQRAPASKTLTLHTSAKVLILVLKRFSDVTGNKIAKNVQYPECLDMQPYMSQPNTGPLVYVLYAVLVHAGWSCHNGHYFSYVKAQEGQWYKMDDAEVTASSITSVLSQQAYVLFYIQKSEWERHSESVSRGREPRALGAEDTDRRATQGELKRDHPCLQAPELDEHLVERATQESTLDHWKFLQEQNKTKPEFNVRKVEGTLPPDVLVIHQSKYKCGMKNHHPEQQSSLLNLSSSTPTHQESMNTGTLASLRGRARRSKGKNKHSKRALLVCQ
* = called active by the depositor; i = inactive; . = no result shown. Most compounds without a hit are left out; they make up all but 13% or so of the library. Rule as the data show it: active = inhibition above about 30%; inactive = the rest.

SMILES | USP8 inh | USP28 block | USP30 block | USP17 block
O=C(c1ccoc1)N1CCN(C2CCN(CCc3cccc4ccccc34)CC2)C(=O)C1 | -22 | -27 | -89 | -27
CCc1nn2c(S(=O)(=O)N3CCN(c4ccccc4)CC3)c(C)nc2s1 | -46 | 8 | 39* | 6
COc1ccccc1-c1nc(-c2cn(-c3ccc(F)cc3)nn2)no1 | 89* | 13 | 41* | 31*
COc1ccc(CCn2c(-c3ccc(C)cc3)nc3c(c(=O)c4ccccc4n3C)c2=O)cc1 | -5 | -7 | -28 | -13
NC(N)=NCCC(=O)N1CCn2nc(-c3ccc4ccccc4c3)cc2C1 | -173 | 45* | 40* | -28
Cc1ccccc1C(=O)Nc1ccc2c(c1)C(=O)N(C)c1ccccc1O2 | 9 | 40* | -3 | 2
COc1cc(C)c(NC(=O)CCCc2c[nH]c3ccccc23)cc1OC | -9 | -19 | -6 | -11
COc1ccccc1NS(=O)(=O)c1cccc(NC(=O)CCc2nc3ccccc3s2)c1 | 23 | 25 | -125 | 61*
Cc1ccccc1NC(=O)Cn1c(C)ncc(C(=O)NC2CC2)c1=O | 3 | 2 | 9 | 2
COc1ccc(CN2CCC([C@@H]3C[C@H](C(F)(F)F)n4ncnc4N3)CC2)cc1OC | 0 | 3 | 10 | 1
COc1cccc(CC(NC(C)=O)C(=O)NC2CCN(c3nc(C)cc(C)n3)CC2)c1 (stereo unspecified) | -8 | . | . | -9
COc1ccc(CNc2ccc(-c3ccccc3)nn2)cc1 | 3 | 11 | 18 | 37*
COc1cc(/C=C/C23NC(=O)CCN2c2ccc(C)cc2C3(C)C)ccc1OCc1ccccc1 (stereo unspecified) | -202 | -209 | i | -130
Cc1ccc(S(=O)(=O)c2cnc3ccc(C)cc3c2N2CCCCCC2)cc1 | 5 | 7 | 13 | 8
N#Cc1cccnc1N1CCC(C2CCCCCN2S(=O)(=O)c2ccccc2)CC1 (stereo unspecified) | 2 | -1 | -2 | -1
C/C=C/C[C@@H](C)[C@@H](O)[C@H]1C(=O)N[C@@H]([C@@H](C)O)C(=O)N(C)CC(=O)N(C)[C@@H](CC(C)C)C(=O)N[C@@H](CC(C)C)C(=O)N(C)[C@@H](CC(C)C)C(=O)N[C@@H](C)C(=O)O[C@H](C(C)C)C(=O)N(C)[C@@H](CC(C)C)C(=O)N[C@@H](CC(C)C)C(=O)N(C)[C@@H](C(C)C)C(=O)N1C | 17 | 21 | 23 | 18
Cc1ccc(C(=O)N2CCc3cc(-c4csc(NC(=O)CN(C)C5CCCCC5)n4)ccc32)cc1 | 58* | 12 | -15 | 23
COc1ccc(NC(=O)COc2cc(C)nc(-c3ccc(C)cc3)n2)c(OC)c1 | 46* | 12 | 58* | 63*
Cc1cccc(NC(=O)C(=O)NCC(c2cccnc2)N2CCc3ccccc3C2)c1 (stereo unspecified) | 61* | 7 | -18 | 25
O=C(NCc1ccccc1F)c1c(O)c2cnn(Cc3ccccc3)c2[nH]c1=O | 80* | 11 | 1 | 32*
COc1ccc(OCC(=O)Nc2ccc(C)c(OCc3cc(=O)n4ccccc4n3)c2)cc1 | -11 | -13 | -56 | 50*
O=C(c1cc(F)ccc1Br)N1CCN(Cc2cc(=O)n3ccccc3n2)CC1 | -13 | -14 | -23 | .
CCN(CC)S(=O)(=O)c1ccc2c(c1)nc(CCC(=O)Nc1ccc(C)c(Cl)c1)n2CC | -15 | -5 | 39* | -12
O=C(Nc1oc2ccccc2c(=O)c1-c1ccc2c(c1)OCO2)C1CCCCC1 | 15 | 5 | 26 | 83*
COc1cc(O)c2c(O)c3c(cc2c1)C[C@@]1(O)CC(=O)C(C(N)=O)=C(O)[C@@]1(O)C3=O | -9 | 41* | -120 | 30*
SMILES | USP8 inh | USP28 block | USP30 block | USP17 block
O=C(Cn1c(=O)[nH]c2ccccc2c1=O)NCc1ccccc1Cl | 55* | 6 | 17 | 40*
COc1ccc(C(=O)Nc2ccc(C(=O)OCc3cc(=O)n4ccsc4n3)cc2)cc1 | 8 | . | . | 38*
O=C(c1cc(C2CC2)[nH]n1)N1CCN(Cc2ccccc2)CC1 | -12 | 17 | 34* | 18
Clc1cncc(Oc2nc(-c3cccnc3)nc3ccccc23)c1 | 6 | -4 | 8 | 63*
COc1ccc2c(c1)[nH]c1c(N3CCN(C4CCCCC4)CC3)ncnc12 | -3 | -15 | 5 | -12
O=C(Cn1cccc1-c1nnc(C2CC2)o1)Nc1cccc(F)c1 | 0 | -1 | -8 | 32*
CCCCc1nc(SCC(=O)N2CCc3ccccc32)c2c(=O)n(C)c(=O)n(C)c2n1 | 9 | 1 | -54 | -2
COC(=O)c1ccc(NC(=O)CCc2nnc3ccc(N4CCOCC4)nn23)cc1 | 3 | 13 | 30 | 31*
CC(NC(=O)C1CCN(c2cc(N3CCOCC3)ncn2)CC1)c1ccc(F)cc1 (stereo unspecified) | -6 | -4 | 0 | -1
CCC(C)NC(=O)c1c(O)c2cccc3c2n(c1=O)CC3 (stereo unspecified) | 53* | 13 | 25 | 11
COc1ccc(-c2csc3ncnc(OCC(=O)Nc4ccc5c(c4)OCO5)c23)cc1OC | 7 | 7 | -8 | 18
Cc1ccc(-c2ncc(C(=O)Nc3ccc(Cl)cc3)c(-c3ccncc3)n2)cc1 | 28 | -130 | i | -104
CN1C(=O)COc2ccccc2CCCC[C@@H]2[C@H]1CCCN2C(=O)c1n[nH]c2c1CCC2 | 9 | 12 | 31* | 6
CN1C(=O)c2cc(NC(=O)c3ccncc3)ccc2N2CCN=C12 | -35 | 0 | -16 | -6
COC(=O)c1ccc(C(=O)OC)c(NC(=O)c2nn(-c3ccccc3)c(=O)cc2OC)c1 | 1 | 2 | 14 | 37*
COc1ccc(OC)c(NC2=NCC(=O)N2Cc2ccccc2)c1 | 9 | 7 | 5 | 7
O=C(CCc1ccc(S(=O)(=O)N2CCOCC2)cc1)OCC(=O)c1c[nH]c2ccccc12 | -14 | -7 | -70 | -27
O=S1(=O)c2ccccc2OCC2(CCN(c3cncnc3)CC2)CN1CC1CC1 | -2 | 0 | 9 | 7
CSc1cccc(NC2c3ccccc3C(=O)N2c2ccccc2C)c1 (stereo unspecified) | 2 | 44* | 10 | 19
CCCc1noc(-c2ccnc(-n3ncc(C(=O)N4CCCC4)c3C)c2)n1 | 0 | 2 | -13 | 1
COc1ccc2c(c1)CC(C(=O)Nc1ccc(F)cc1F)CO2 (stereo unspecified) | 21 | 3 | 7 | 7
CCN1C(=O)Cc2cc(NS(=O)(=O)c3cc(C)ccc3OC)ccc21 | 2 | 0 | 11 | 47*
Fc1cccc(-n2cc(-c3noc(-c4cccnc4)n3)nn2)c1 | 52* | 21 | 61* | 54*
O=C(NCCc1ccc(Cl)cc1)c1csc(C(=O)N2CCCC2)n1 | 0 | 23 | 17 | 3
Cc1nn(C)c(C)c1C1CCCN1CC(=O)Nc1sccc1C#N (stereo unspecified) | -40 | -66 | -210 | -57
SMILES | USP8 inh | USP28 block | USP30 block | USP17 block
Cc1nn(-c2cc(N3CCOCC3)ncn2)c(C)c1CCC(=O)Nc1ccc(Cl)cc1 | -2 | 5 | -3 | 12
Cc1nn(-c2ccccc2)c(C)c1C(=O)OCC(=O)Nc1cccc(Br)c1 | 3 | 81* | -6 | -15
Cc1ccc(C(=O)Nc2cccc(CO)c2)cc1 | 4 | -4 | -17 | 0
O=S1(=O)CCN(CC2CCCO2)c2c(F)nc(N3CCOCC3)c(F)c21 (stereo unspecified) | -53 | -7 | -5 | 3
O=C(N[C@@H]1CC[C@H](O)[C@H](O)[C@H]1N1CCN(c2ccccc2)CC1)c1ccccc1 | 7 | 13 | 27 | 5
Cc1ccc(C)c(COc2cc(C)c3c(c2)OC(C)(C)CC3=O)c1 | 23 | 5 | -4 | 4
Cc1nn(Cc2ccccc2)c2sc(C(=O)Nc3nc4ccccc4[nH]3)cc12 | 84* | 27 | 44* | 67*
CCCOc1ccc(C2OCCn3c(-c4ccccc4)c4c(=O)n(C)c(=O)n(C)c4c32)cc1 (stereo unspecified) | -109 | -6 | -8 | -27
